These results are taken from PubChem BioAssay (NCATS).

Records with an inconclusive call do not appear. The source made the active and inactive calls. The call rests on the fitted dose curve; in most records, active means well fitted cell-killing curve with a large enough effect; inconclusive means small, poorly fitted or top-dose-only effect, or effect the other way; inactive means no such curve, though single readings can be large or run the other way.
Potency means the concentration at half of the fitted maximal effect.

One experiment can be described thus: Quantitative High-Throughput drug screen in 47 multiple myeloma cell lines against the NCATS MIPE library collection: KMS34_JCRB cell viability assay (AID 1918985). Further: nearly all actives have a fitted effect of over 40% in size. The settings on record: KMS34 myeloma viability, CellTiter-Glo ATP luminescence, 48 h; series mostly up to 45.8 µM; viability, percent of control: at the top concentration. In short, it runs like this: (§1)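 Myeloma cells (500/well) treated with MIPE 4.0 compounds for 48 h at 37 °C, 5% CO2. Viability read as ATP via CellTiter-Glo luminescence after 5 min at RT; DMSO-only wells = 100%, media-only = 0% viability.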
Consider `O=C(C=Cc1cccnc1)NCCCCC1CCN(C(=O)c2ccccc2)CC1`, for which the Potency was 0.0166 µM (active).
As for `CC(C)(O)CCc1ccc(OCc2cc(-c3cccc(OC(F)F)c3)c3ncccc3c2)cc1`, the “viability, percent of control” value is 95.6% (inactive).
Take `O=C(O)CO.[NH2-].[NH2-].[Pt+2]`: the “viability, percent of control” value is 118% (inactive).
The same measure, in the same setting: in the case of `O=C1CCC[C@@H]2[C@H]3CCC[N+]4([O-])CCC[C@@H](CN12)[C@@H]34` (stereo partly drawn) it was 108% (inactive).
Take `CCOC(=O)C1=C(C)NC2=C(C(=O)CC(C)(C)C2)C1c1ccc(-c2ccccc2)cc1` (stereo not drawn): the Potency is 18.7 µM (active).
For the compound `C=CC(=O)Nc1cccc(Oc2nc(Nc3ccc(N4CCN(C)CC4)cc3OC)ncc2Cl)c1`, the Potency was 16.6 µM (active).
Still for that read-out and setting: in the case of `Cc1ccc(S(=O)(=O)Nc2cc(Cl)ccc2C(=O)Nc2nc(-c3ccccc3)cs2)cc1` it was 20.9 µM (active); in that of `Cc1cnc(-c2cnc(NCCNc3ccc(C#N)cn3)nc2-c2ccc(Cl)cc2Cl)[nH]1`, 5.9 µM (active).
Still for that read-out and setting: with `CNC(=O)CN1CCC(Oc2cc3c(Nc4cccc(Cl)c4F)ncnc3cc2OC)CC1` the figure was 0.0372 µM (active); with `Nc1cccc(-c2cc3c(Oc4cccc(O)c4)ncnc3[nH]2)c1`, 18.7 µM (active).
As for `Nc1nc(-c2nn(Cc3ccccc3F)c3ncccc23)nc(N)c1N1CCOCC1`, the “viability, percent of control” value is 110% (inactive).
On the same count and under the same terms, with `COc1ccc(C=Cc2cc(OC)c(OC)c(OC)c2)cc1O` the figure was 6.33% (inactive); with `CNC(=O)c1ccc(-c2cnc3ncc(Cc4ccc5ncccc5c4)n3n2)cc1F`, 71.5% (inactive).
Regarding `O=C(O)[C@H](Cc1c[nH]c2ccccc12)N1C(=O)c2ccccc2C1=O`, the “viability, percent of control” value was 113% [at 92.2 µM] (inactive).
For `CC(O)C1C(=O)N2C(C(=O)O)=C(SC3CNC(C(=O)N(C)C)C3)C(C)C12` (stereo not drawn), the “viability, percent of control” value was 99.4% (inactive).
For `Nc1ccc(C(=O)c2cc3c(ccc4ccccc43)[nH]2)cc1`, the Potency is 4.18 µM (active).
Still for that read-out and setting: in the case of `COC(=O)C[C@](O)(CCCC(C)(C)O)C(=O)O[C@@H]1C(OC)=C[C@]23CCCN2CCc2cc4c(cc2[C@H]13)OCO4` it was 16.6 µM (active).

A short description of the next experiment: Quantitative High-Throughput drug screen in 47 multiple myeloma cell lines against the NCATS MIPE library collection: OCIMY7_PLB cell viability assay (AID 1918987). Further: nearly all actives have a fitted effect of over 65% in size. To be noted: OCI-MY7 myeloma viability, CellTiter-Glo ATP, 48 h; series mostly up to 45.8 µM; viability (% of DMSO): at the top concentration. The method, boiled down:
as §1
As to `O=C(C=Cc1cccnc1)NCCCCC1CCN(C(=O)c2ccccc2)CC1`, the Potency was 0.0105 µM (active).
Same read-out and setting: in the case of `Cc1c(NC(=O)OC[C@@H]2COCCN2)cn2ncnc(Nc3ccc4c(cnn4Cc4cccc(F)c4)c3)c12` it was 0.59 µM (active); in that of `CCOC(=O)C1=C(C)NC2=C(C(=O)CC(C)(C)C2)C1c1ccc(-c2ccccc2)cc1` (stereo not drawn), 3.72 µM (active); in that of `C=CC(=O)Nc1cccc(Oc2nc(Nc3ccc(N4CCN(C)CC4)cc3OC)ncc2Cl)c1`, 0.001 µM (active).
Same read-out and setting: with `COc1cc(Nc2ncc(F)c(Nc3ccc4c(n3)N(COP(=O)(O)O)C(=O)C(C)(C)O4)n2)cc(OC)c1OC` the figure was 1.87 µM (active); with `COc1cc(C(C)C)c2c(c1)S(=O)(=O)N(COc1cc(=O)n3cccc(OCCN4CCCCC4)c3n1)C2=O`, 11.8 µM (active).
In the case of `CC(C)(C)c1cc(NC(=O)Nc2ccc(-c3cn4c(n3)sc3cc(OCCN5CCOCC5)ccc34)cc2)no1`, the “viability (% of DMSO)” value was 56.9% (inactive).
As for `Cc1cnc(-c2cnc(NCCNc3ccc(C#N)cn3)nc2-c2ccc(Cl)cc2Cl)[nH]1`, the Potency was 4.18 µM (active).
Regarding `CCCCN1CCC(CNC(=O)c2c3n(c4ccccc24)CCCO3)CC1`, the Potency is 3.72 µM (active).
Same read-out and setting: with `CCc1cc2c(cc1N1CCC(N3CCOCC3)CC1)C(C)(C)c1[nH]c3cc(C#N)ccc3c1C2=O` the figure was 1.48 µM (active).
Still for that read-out and setting: with `CNC(=O)CN1CCC(Oc2cc3c(Nc4cccc(Cl)c4F)ncnc3cc2OC)CC1` the figure was 0.0833 µM (active); with `COc1ccc(CC2c3cc(OC)c(OC)cc3CC[N+]2(C)CCC(=O)OCCCCCOC(=O)CC[N+]2(C)CCc3cc(OC)c(OC)cc3C2Cc2ccc(OC)c(OC)c2)cc1OC` (stereo not drawn), 4.13 µM (active); with `Nc1cccc(-c2cc3c(Oc4cccc(O)c4)ncnc3[nH]2)c1`, 2.64 µM (active).
Turning to `CCN1CCN(Cc2ccc(-c3cc4c(N[C@H](C)c5ccccc5)ncnc4[nH]3)cc2)CC1`, the “viability (% of DMSO)” value was 7.57% (inactive).
For the compound `Cc1c(Cn2c(C)nc3c(C(=O)O)cc(N4CCOCC4)cc32)cccc1C(F)(F)F`, the Potency was 0.264 µM (active).
Same read-out and setting: in the case of `NCC(=O)Nc1ccc(-n2nc(C(F)(F)F)cc2-c2ccc3c(ccc4ccccc43)c2)cc1` it was 16.6 µM (active).
In the case of `COc1ccc(C=Cc2cc(OC)c(OC)c(OC)c2)cc1O`, the “viability (% of DMSO)” value was 8.63% (inactive).
Consider `O=C(O)[C@H](Cc1c[nH]c2ccccc12)N1C(=O)c2ccccc2C1=O`, for which the Potency is 30.3 µM (active).
On the same count and under the same terms, in the case of `Nc1ccc(C(=O)c2cc3c(ccc4ccccc43)[nH]2)cc1` it was 0.743 µM (active).
With `COC(=O)C[C@](O)(CCCC(C)(C)O)C(=O)O[C@@H]1C(OC)=C[C@]23CCCN2CCc2cc4c(cc2[C@H]13)OCO4`, the “viability (% of DMSO)” value was 127% (inactive).
On the same count and under the same terms, with `Cc1nc2ccc(CN(C)c3ccc(C(=O)N[C@@H](CCC(=O)O)C(=O)O)s3)cc2c(=O)[nH]1` the figure was 119% (inactive).

The next experiment in a line: Quantitative High-Throughput drug screen in 47 multiple myeloma cell lines against the NCATS MIPE library collection: OCIMY5_PLB cell viability assay (AID 1918988). Further: nearly all actives have a fitted effect of over 65% in size. The settings on record: OCI-MY5 myeloma viability, ATP luminescence, 48 h; series mostly up to 45.8 µM; viability, % of control: at the top concentration. In short, it runs like this: as §1
On to `CCCn1c(=O)c2[nH]c(-c3cnn(Cc4cccc(C(F)(F)F)c4)c3)nc2n(CC)c1=O`, for which the Potency is 23.5 µM (active).
On the same count and under the same terms, in the case of `O=C(C=Cc1cccnc1)NCCCCC1CCN(C(=O)c2ccccc2)CC1` it was 0.0418 µM (active); in that of `Cc1c(NC(=O)OC[C@@H]2COCCN2)cn2ncnc(Nc3ccc4c(cnn4Cc4cccc(F)c4)c3)c12`, 0.0166 µM (active); in that of `CCOC(=O)C1=C(C)NC2=C(C(=O)CC(C)(C)C2)C1c1ccc(-c2ccccc2)cc1` (stereo not drawn), 20.9 µM (active).
On the same count and under the same terms, in the case of `C=CC(=O)Nc1cccc(Oc2nc(Nc3ccc(N4CCN(C)CC4)cc3OC)ncc2Cl)c1` it was 0.0026 µM (active); in that of `COc1cc(Nc2ncc(F)c(Nc3ccc4c(n3)N(COP(=O)(O)O)C(=O)C(C)(C)O4)n2)cc(OC)c1OC`, 26.4 µM (active); in that of `CN(C1CCc2c(c3ccccc3n2CC(=O)O)C1)S(=O)(=O)c1ccc(F)cc1` (stereo not drawn), 4.69 µM (active).
As to `C[C@]12CC[C@H](O)CC1=CCC1C2CC[C@]2(C)C(n3cnc4ccccc43)=CCC12` (stereo partly drawn), the Potency was 18.7 µM (active).
Same read-out and setting: in the case of `CC(C)(C)c1cc(NC(=O)Nc2ccc(-c3cn4c(n3)sc3cc(OCCN5CCOCC5)ccc34)cc2)no1` it was 9.35 µM (active); in that of `Cc1cnc(-c2cnc(NCCNc3ccc(C#N)cn3)nc2-c2ccc(Cl)cc2Cl)[nH]1`, 20.9 µM (active); in that of `CCCCN1CCC(CNC(=O)c2c3n(c4ccccc24)CCCO3)CC1`, 3.32 µM (active).
The same measure, in the same setting: in the case of `Nc1cccc(-c2cc3c(Oc4cccc(O)c4)ncnc3[nH]2)c1` it was 23.5 µM (active).
On to `Cc1c(Cn2c(C)nc3c(C(=O)O)cc(N4CCOCC4)cc32)cccc1C(F)(F)F`, for which the Potency is 8.33 µM (active).
Take `Nc1nc(-c2nn(Cc3ccccc3F)c3ncccc23)nc(N)c1N1CCOCC1`: the “viability, % of control” value was 119% (inactive).
`NCC(=O)Nc1ccc(-n2nc(C(F)(F)F)cc2-c2ccc3c(ccc4ccccc43)c2)cc1`: the Potency was 29.6 µM (active).
The same measure, in the same setting: in the case of `CNC(=O)c1ccc(-c2cnc3ncc(Cc4ccc5ncccc5c4)n3n2)cc1F` it was 23.5 µM (active).
Consider `O=C(O)[C@H](Cc1c[nH]c2ccccc12)N1C(=O)c2ccccc2C1=O`, for which the “viability, % of control” value was 167% [at 92.2 µM] (inactive).
Still for that read-out and setting: in the case of `CC(O)C1C(=O)N2C(C(=O)O)=C(SC3CNC(C(=O)N(C)C)C3)C(C)C12` (stereo not drawn) it was 143% (inactive).
For `Nc1ccc(C(=O)c2cc3c(ccc4ccccc43)[nH]2)cc1`, the Potency was 2.64 µM (active).
Still for that read-out and setting: with `Cc1nc2ccc(CN(C)c3ccc(C(=O)N[C@@H](CCC(=O)O)C(=O)O)s3)cc2c(=O)[nH]1` the figure was 5.26 µM (active).
